Results taken from PubChem BioAssay (NCI).
“And” between values parts separate entries of the source, which are not always exact repeats. Identical values can stand only once. This is part of a sample that, as a whole, favours compounds with a hit. Of some 83,000 tested, about 20% had one in any assay.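 The endpoint reported here, percent growth, reads 100 for growth as untreated, 0 for no net growth and -100 for all cells dead.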 The source made the active and inactive calls. Rule for the calls: active = growth percent below 10; inactive = the rest.

How the values were obtained:
Test in all cases: NCI-60 one-dose screen, 48 h (100 = growth as untreated, 0 = no growth, -100 = all killed)
Details in all cases: 10 µM unless noted
HT29 colon = tested on: HT29 colon
SNB-75 CNS = tested on: SNB-75 CNS
SNB-19 CNS = tested on: SNB-19 CNS
U251 CNS = tested on: U251 CNS
PC-3 prostate = tested on: PC-3 prostate
SK-MEL-5 melanoma = tested on: SK-MEL-5 melanoma
UACC-62 melanoma = tested on: UACC-62 melanoma
LOX IMVI melanoma = tested on: LOX IMVI melanoma
SK-MEL-28 melanoma = tested on: SK-MEL-28 melanoma
SK-MEL-2 melanoma = tested on: SK-MEL-2 melanoma
EKVX NSCLC = tested on: EKVX NSCLC
SN12C renal = tested on: SN12C renal
UO-31 renal = tested on: UO-31 renal
TK-10 renal = tested on: TK-10 renal
ACHN renal = tested on: ACHN renal
CAKI-1 renal = tested on: CAKI-1 renal
A498 renal = tested on: A498 renal
CCRF-CEM leukemia = tested on: CCRF-CEM leukemia
MOLT-4 leukemia = tested on: MOLT-4 leukemia

Measured: growth

CC1=CC(=O)C=CC1=Nc1ccc(N(C)C)cc1
active: EKVX NSCLC -44.9% | CCRF-CEM leukemia -28.7%
inactive: HT29 colon 105% and 45.1% | SNB-75 CNS 123% and 76.4% | SNB-19 CNS 97.1% and 73.4% | U251 CNS 21.2% | PC-3 prostate 56% and 12.1% | SK-MEL-5 melanoma 89.4% and 17.6% | UACC-62 melanoma 88.1% and 18.2% | LOX IMVI melanoma 83.4% | SK-MEL-28 melanoma 96.8% and 74.7% | SK-MEL-2 melanoma 44.6% | SN12C renal 90.6% and 46.4% | UO-31 renal 65.6% and 50.7% | TK-10 renal 126% and 115% | ACHN renal 96.6% and 55.3% | CAKI-1 renal 87.1% and 67.3% | A498 renal 92.7% and 121% | MOLT-4 leukemia 50.4% and 12%

CCOP(=O)(OCC)/C(C#N)=C/c1c(C)[nH]c2ccccc12
inactive: HT29 colon 106% | SNB-75 CNS 49.8% | SNB-19 CNS 94.6% | U251 CNS 88.9% | PC-3 prostate 83.3% | SK-MEL-5 melanoma 91.3% | UACC-62 melanoma 82.3% | LOX IMVI melanoma 89.7% | SK-MEL-28 melanoma 113% | SK-MEL-2 melanoma 99.2% | EKVX NSCLC 97.4% | SN12C renal 92% | TK-10 renal 93.2% | CAKI-1 renal 51% | CCRF-CEM leukemia 89.6% | MOLT-4 leukemia 97.9%

Nc1nc(N)c2cc(S(=O)(=O)c3ccccc3)ccc2n1
inactive: HT29 colon 22.9% and 15% | SNB-75 CNS 78.7% and 76.9% | SNB-19 CNS 38.4% and 49.2% | U251 CNS 30.5% and 30.8% | PC-3 prostate 42.9% and 52.7% | SK-MEL-5 melanoma 23.3% and 25.3% | UACC-62 melanoma 21.5% and 53.7% | LOX IMVI melanoma 30.6% and 19.2% | SK-MEL-2 melanoma 80.2% and 126% | EKVX NSCLC 47.4% and 51.2% | SN12C renal 29.2% and 41.4% | UO-31 renal 35.3% and 61.5% | TK-10 renal 59.6% and 63.8% | ACHN renal 24% and 29.6% | CAKI-1 renal 21.3% and 22.4% | A498 renal 57.2% and 94.4% | CCRF-CEM leukemia 37.9% and 29.7% | MOLT-4 leukemia 32.8% and 49.8%

NC(=O)Cc1nc(O)cc(=O)[nH]1
inactive: HT29 colon 93.2% | SNB-75 CNS 88.1% | SNB-19 CNS 96.9% | U251 CNS 89.4% | PC-3 prostate 76.2% | SK-MEL-5 melanoma 104% | UACC-62 melanoma 98% | LOX IMVI melanoma 105% | SK-MEL-28 melanoma 113% | SK-MEL-2 melanoma 102% | EKVX NSCLC 103% | SN12C renal 96.2% | UO-31 renal 95.4% | TK-10 renal 94% | CAKI-1 renal 99.2% | A498 renal 85.6% | CCRF-CEM leukemia 88.3% | MOLT-4 leukemia 95.6%

CC1(C)CC(=O)NC1=O
inactive: HT29 colon 99.8% | SNB-75 CNS 82% | SNB-19 CNS 101% | U251 CNS 101% | PC-3 prostate 104% | SK-MEL-5 melanoma 100% | UACC-62 melanoma 99.6% | LOX IMVI melanoma 95.9% | SK-MEL-2 melanoma 99.2% | EKVX NSCLC 103% | SN12C renal 101% | UO-31 renal 87.1% | TK-10 renal 91.8% | CAKI-1 renal 93.5% | A498 renal 81.5% | CCRF-CEM leukemia 95.6% | MOLT-4 leukemia 107%

COc1ccc(C(=O)C(O)c2ccc(OC)cc2)cc1 (stereo not given)
inactive: HT29 colon 106% and 111% | SNB-75 CNS 98% and 94.1% | SNB-19 CNS 109% and 111% | U251 CNS 105% and 95.7% | PC-3 prostate 93.9% and 92.2% | SK-MEL-5 melanoma 105% | UACC-62 melanoma 100% and 105% | LOX IMVI melanoma 96.4% and 98.4% | SK-MEL-28 melanoma 114% and 109% | SK-MEL-2 melanoma 111% and 108% | EKVX NSCLC 107% and 110% | SN12C renal 113% and 112% | TK-10 renal 102% and 107% | ACHN renal 109% and 112% | CAKI-1 renal 104% and 100% | A498 renal 97.4% and 104% | CCRF-CEM leukemia 108% and 105% | MOLT-4 leukemia 107% and 100%

CCOC(=O)NC(N)=O
inactive: HT29 colon 99.9% and 106% | SNB-75 CNS 84.3% and 87.6% | SNB-19 CNS 103% and 100% | U251 CNS 101% and 96.4% | PC-3 prostate 99.3% and 92.8% | SK-MEL-5 melanoma 101% | UACC-62 melanoma 103% | LOX IMVI melanoma 97.9% and 94.7% | SK-MEL-28 melanoma 112% and 108% | SK-MEL-2 melanoma 98.7% and 126% | SN12C renal 103% and 98.1% | UO-31 renal 86.6% and 95.3% | TK-10 renal 88.4% | ACHN renal 100% and 103% | CAKI-1 renal 99.1% and 101% | A498 renal 101% and 104% | CCRF-CEM leukemia 99.2% and 99.3% | MOLT-4 leukemia 97.2% and 106%

CNc1ccc(Cl)cc1S(=O)(=O)c1ccccc1[N+](=O)[O-]
inactive: HT29 colon 101% and 106% | SNB-75 CNS 73.4% and 11.4% | SNB-19 CNS 110% and 104% | U251 CNS 84.3% and 86.7% | PC-3 prostate 91.9% and 96.2% | SK-MEL-5 melanoma 34.4% and 95.6% | UACC-62 melanoma 60.9% and 69.8% | LOX IMVI melanoma 77.5% and 81.4% | SK-MEL-28 melanoma 96.2% | SK-MEL-2 melanoma 103% and 85.6% | EKVX NSCLC 103% and 94.5% | SN12C renal 89.8% and 98.3% | UO-31 renal 91.8% and 92.6% | ACHN renal 107% and 97.9% | CAKI-1 renal 84.6% and 41.1% | A498 renal 118% | CCRF-CEM leukemia 84.9% and 93.3% | MOLT-4 leukemia 85.6% and 103%

CCOC(=O)c1csc(N)n1
inactive: HT29 colon 103% and 96.8% | SNB-19 CNS 89.9% and 96.8% | U251 CNS 111% and 86.7% | PC-3 prostate 95.4% and 94.5% | SK-MEL-5 melanoma 108% and 101% | UACC-62 melanoma 93.3% and 94.2% | LOX IMVI melanoma 105% and 99.1% | SK-MEL-28 melanoma 98.9% and 106% | SK-MEL-2 melanoma 103% | EKVX NSCLC 99.2% and 99% | SN12C renal 100% and 105% | UO-31 renal 88.5% and 91.9% | TK-10 renal 111% and 97.3% | ACHN renal 102% and 104% | A498 renal 93.5% | CCRF-CEM leukemia 91% and 98.5% | MOLT-4 leukemia 79.3% and 106%

COc1ccc(CCN=Cc2ccc(Cl)cc2)cc1OC
inactive: HT29 colon 107% | SNB-75 CNS 127% | SNB-19 CNS 101% | U251 CNS 105% | PC-3 prostate 116% | SK-MEL-5 melanoma 107% | UACC-62 melanoma 107% | LOX IMVI melanoma 95.8% | SK-MEL-28 melanoma 121% | SK-MEL-2 melanoma 98.4% | EKVX NSCLC 111% | SN12C renal 99.5% | UO-31 renal 83.7% | TK-10 renal 107% | CAKI-1 renal 101% | A498 renal 95.3% | CCRF-CEM leukemia 105% | MOLT-4 leukemia 99.9%

O=C1CCC(=O)N1CC1CC2CCC1C2 (stereo not given)
inactive: HT29 colon 103% and 95.8% | SNB-19 CNS 101% and 90.3% | U251 CNS 91.7% and 100% | PC-3 prostate 94.1% and 104% | SK-MEL-5 melanoma 110% and 92.6% | UACC-62 melanoma 96.5% and 88.5% | LOX IMVI melanoma 101% and 96.2% | SK-MEL-2 melanoma 97.5% and 111% | EKVX NSCLC 99% and 83.1% | SN12C renal 94% and 82.3% | UO-31 renal 101% and 95.5% | CAKI-1 renal 67.2% and 91.1% | A498 renal 119% and 103% | CCRF-CEM leukemia 95.1% and 104% | MOLT-4 leukemia 54.1% and 111%

Cc1nc2c(=O)[nH]c(=S)[nH]c2[nH]c1=O
inactive: HT29 colon 104% and 105% | SNB-19 CNS 104% and 102% | U251 CNS 113% and 104% | PC-3 prostate 105% and 96.7% | SK-MEL-5 melanoma 111% | UACC-62 melanoma 104% and 100% | LOX IMVI melanoma 96% | SK-MEL-28 melanoma 111% and 112% | SK-MEL-2 melanoma 102% and 114% | EKVX NSCLC 102% and 109% | SN12C renal 102% and 97.1% | UO-31 renal 93.8% and 87.3% | TK-10 renal 106% and 119% | CAKI-1 renal 94.4% and 93.9% | A498 renal 97.5% and 97.3% | CCRF-CEM leukemia 101% and 104% | MOLT-4 leukemia 100% and 103%

CC(=O)Oc1cc(C(C)C)c(OCCN(C)C)cc1C
inactive: HT29 colon 110% and 115% | SNB-19 CNS 105% and 98.2% | PC-3 prostate 92% and 103% | SK-MEL-5 melanoma 106% and 103% | UACC-62 melanoma 99.7% and 94% | LOX IMVI melanoma 94% and 102% | SK-MEL-28 melanoma 119% and 88.5% | SK-MEL-2 melanoma 116% and 119% | EKVX NSCLC 107% | SN12C renal 96.7% and 97.6% | UO-31 renal 94.2% and 97.3% | TK-10 renal 112% and 121% | A498 renal 98.3% and 97.4% | CCRF-CEM leukemia 113% and 99.6% | MOLT-4 leukemia 117% and 105%
-90.7% (active) and 97.7% (inactive): U251 CNS
